A short description of assay [1]: Nuclear factor erythroid 2-related factor 2/antioxidant responsive element (Nrf2/ARE) small molecule agonists: qHTS cell viability counter screen in human keratinocytes (AID 1919968; active = well fitted curve in the direction sought with a large enough effect in the repeat runs; an effect the other way counts as inactive or inconclusive; note: nearly all actives have a fitted effect of over 55% in size). The method, boiled down:
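Cytotoxicity was multiplexed with the Nrf2/ARE luciferase assay in the same wells. Stably transfected HaCaT keratinocytes were treated with test compounds for 23 h at 37 C. Cell viability was then measured by CellTiter-Fluor fluorescence.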
On the technique in general: In qHTS, concentration-response curves come from the screen itself.

Assay [2] has as its target KiSS-1 receptor (Homo sapiens) (UniProt Q969F8). Put plainly: Human kisspeptin (KISS1R) small molecule agonists, calcium flux assay in KISS1R-HEK293 cells (AID 1920064; active = well fitted curve in the direction sought with a large enough effect in the repeat runs; an effect the other way counts as inactive or inconclusive). Summed up: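 Agonist activity is monitored as intracellular calcium rise in engineered HEK293 cells carrying human KISS1R. Cells are dye-loaded for 1 h at 37 C before compound addition, and fluorescence is recorded for 3 min.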

The nature of assay [3]: G protein-coupled receptor (GPCR) small molecule agonists, calcium flux assay: HEK293 wild type cell line counter screen (AID 1920065). The method, boiled down: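 Seed cells, incubate 18 h (37 C, 5% CO2); add calcium dye, 1 h at 37 C; pin-transfer compounds, ATP control or DMSO; read fluorescence 480/540 nm each second for 3 min.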
A short description of assay [4]: p53 small molecule agonists, cell-based qHTS assay with human liver microsomes (AID 1963577).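 Note: p53 response element beta-lactamase reporter cells with liver microsomes plus NADPH.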 Summed up: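 With metabolic activation: human liver microsomes (0.5 mg/mL final) plus NADPH (0.5 mg/mL final) added alongside compounds to p53RE-bla cells; 16 h 37 C exposure; beta-lactamase read by LiveBLAzer fluorescence.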
The nature of assay [5]: p53 small molecule agonists, cell-based qHTS assay with rat liver microsomes (AID 1963578). The method, boiled down: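 Metabolic activation by rat liver microsomes and NADPH, each 0.5 mg/mL final, added right after compounds to p53RE-bla reporter cells (4,000/well, plated 5 h earlier). 16 h at 37 C, then LiveBLAzer substrate for 2 h at room temperature in the dark; fluorescence read-out.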

Assay [6] can be described thus: p53 small molecule agonists, cell-based qHTS assay with human liver microsomes: qHTS cell viability counter screen (AID 1963579). Note: nearly all actives have a fitted effect of over 45% in size. Summed up:
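Metabolic activation used human liver microsomes and NADPH, both 0.5 mg/mL final, over 16 hours at 37 C on p53RE-bla cells (4,000/well). Cytotoxicity measured by CellTiter-Glo luminescence, 30 min at room temperature.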

The nature of assay [7]: p53 small molecule agonists, cell-based qHTS assay with rat liver microsomes: qHTS cell viability counter screen (AID 1963580). Note: nearly all actives have a fitted effect of over 45% in size. Summed up:
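Counter screen for cytotoxicity under metabolic activation: rat liver microsomes and NADPH, 0.5 mg/mL final each, added with compounds to p53RE-bla HCT-116 cells; 16 h at 37 C, then ATP luminescence read.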

A short description of assay [8]: p53 small molecule agonists, cell-based qHTS assay: qHTS cell viability counter screen (AID 1963581). Note: nearly all actives have a fitted effect of over 45% in size. The method, boiled down: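 Viability was counter-screened in parallel with the p53 agonist reporter by measuring intracellular ATP luminescence in the same HCT-116 p53RE-bla wells after 16 h compound treatment at 37 C.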
Assay [9] in a line: p53 small molecule agonists, cell-based qHTS assay (AID 1963582; active = well fitted activation curve with a large enough effect in the signal ratio in the repeat runs, not every such curve was filed as active; the % refers to the signal ratio). The method, boiled down:
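Cells carrying a p53-responsive bla reporter are treated with test compounds for 16 h at 37 C; beta-lactamase activity is then detected with LiveBLAzer B/G FRET substrate after 2 h at room temperature.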

Assay [10] deals with 5-hydroxytryptamine receptor 2A (Homo sapiens) (UniProt P28223). Nature of the assay: 5-hydroxytryptamine receptor 2A (HTR2A) small molecule antagonists, cell-based qHTS assay (AID 1963586). Note: nearly all actives have a fitted effect of over 45% in size. The method, boiled down:
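CHO cells stably expressing human HTR2A were plated for 18 h at 37 C, then loaded with calcium dye for 1 h. Compounds were preincubated 5 min at room temperature before DOI (4 nM solution) was added. Kinetic fluorescence was read for 3 min.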

Assay [11] shares this target. Nature of the assay: 5-hydroxytryptamine receptor 2A (HTR2A) small molecule agonists, cell-based qHTS assay (AID 1963587). Note: nearly all actives have a fitted effect of over 30% in size. The method, boiled down: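 HTR2A-CHO cells, plated 18 h at 37 C/5% CO2, dye-loaded 1 h at 37 C; compounds in DMSO added by pin tool (agonist mode). Intracellular calcium flux read as kinetic fluorescence on FDSS over 2 min at 1 s intervals.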
The target in assay [12] is Muscarinic acetylcholine receptor M1 (Homo sapiens) (UniProt P11229). Nature of the assay: Cholinergic receptor muscarinic 1 (CHRM1) small molecule antagonists, cell-based qHTS assay (AID 1963588). Note: nearly all actives have a fitted effect of over 40% in size. Note: potency is the fitted concentration of half-maximal effect. Summed up:
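Compounds were tested at 15 concentrations in three independent runs. Dye-loaded CHRM1-CHO cells were exposed 5 min at room temperature before stimulation by acetylcholine added at 50nM. Intracellular calcium was read kinetically on FDSS for 3 min.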

Assay [13] shares this target. Put plainly: Cholinergic receptor muscarinic 1 (CHRM1) small molecule agonists, cell-based qHTS assay (AID 1963589). Note: nearly all actives have a fitted effect of over 35% in size. The method, boiled down: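 Cells were plated and incubated 18 h at 37 C/5% CO2, loaded with calcium dye for 1 h at 37 C, then treated with compounds in DMSO. Fluorescence was recorded kinetically at 1 sec intervals.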
Assay [14] is described as follows: cAMP Responsive Elements (CRE) small molecule agonists, cell-based qHTS assay (AID 1963590). Summed up: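 Cells carrying a CRE-driven beta-lactamase reporter (HEK 293T) are seeded, incubated overnight (18 h), and treated with test compounds for 3 h at 37 C; reporter activity is then detected with a FRET substrate after 2 h at room temperature.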
Assay [15] in a line: cAMP Responsive Elements (CRE) small molecule antagonists, cell-based qHTS assay (AID 1963591; active = well fitted inhibition curve with a large enough effect in the signal ratio in the repeat runs, not every such curve was filed as active; the % refers to the signal ratio). The method, boiled down:
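Cells (CRE-bla HEK 293T, DMEM with 10% dialyzed FBS and 25 mM HEPES) are seeded and incubated 18 h. Compounds are added with NKH477 agonist at 0.25 uM final for 3 h, then FRET substrate for 2 h.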

Assay [16] addresses Beta-2 adrenergic receptor (Homo sapiens) (UniProt P07550). Put plainly: Adrenergic beta2 receptor (ADRB2) small molecule antagonists, cell-based qHTS assay (AID 1963592). Note: series mostly up to about 92 µM; nearly all actives have a fitted effect of over 50% in size. Summed up:
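Assay format: CHO-ADRB2 cells, 18-20hr seeding at 37C/5% CO2, then compound plus 1nM isoproterenol agonist mix for 0.5hr RT. Homogeneous time-resolved fluorescence cAMP detection after 1hr, expressed as 665/615 nm ratio.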

Assay [17] has the same target. Nature of the assay: Adrenergic beta2 receptor (ADRB2) small molecule agonists, cell-based qHTS assay (AID 1963593).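 Note: CHO cells stably overexpressing human ADRB2.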 Summed up: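 CHO cells stably over-expressing ADRB2 were plated overnight at 37C, then dosed with compounds plus a stimulation mix containing 100uM IBMX and 25uM Ro-20-1724 for 0.5hr at room temperature. cAMP was measured by HTRF competition, 1hr.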

Assay [18] addresses D(2) dopamine receptor (Homo sapiens) (UniProt P14416). Nature of the assay: Dopamine D2 receptor (DRD2) small molecule agonists, cell-based qHTS assay (AID 1963594). Note: nearly all actives have a fitted effect of over 35% in size. The method, boiled down:
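HEK293 cells stably expressing DRD2 were cultured 24 h at 37 C, then given Ro20-1724 (0.1 mM final) and compounds for 10 min at room temperature. NKH477 (200nM) was then added for 30 min. cAMP was read by HTRF.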

Assay [19] shares this target. Nature of the assay: Dopamine D2 receptor (DRD2) small molecule antagonists, cell-based qHTS assay (AID 1963595; active = well fitted inhibition curve with a large enough effect in the signal ratio in the repeat runs, with a control signal flat; the % refers to the signal ratio). The method, boiled down: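 Antagonist mode in DRD2-HEK293 cells: after compound addition with 0.1 mM Ro20-1724, cells received quinpirole (12 nM) and NKH477 (200 nM) for 30 min at room temperature; HTRF cAMP read after 1 h detection.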
Assay [20] has as its target Gonadotropin-releasing hormone receptor (Homo sapiens) (UniProt P30968). Put plainly: Human gonadotropin-releasing hormone receptor (GnRHR) small molecule agonists, calcium flux assay in GnRHR-HEK293 cells (AID 1920063). Note: nearly all actives have a fitted effect of over 35% in size. The method, boiled down:
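Agonist activity was measured as intracellular calcium flux in HEK293 cells engineered to stably express human GnRHR. After dye loading for 1 hour at 37 C, compounds in DMSO were added and fluorescence was followed for 3 minutes.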
Background: Calcium flux is commonly read through the fluorescence of an indicator in the cells.

A number with no mark means an inactive call. Inconclusive results are not listed. The source made the active and inactive calls. Unless noted, calls come from the whole dose curve.

Chain of Gonadotropin-releasing hormone receptor (Homo sapiens) (P30968 whole entry, looked up): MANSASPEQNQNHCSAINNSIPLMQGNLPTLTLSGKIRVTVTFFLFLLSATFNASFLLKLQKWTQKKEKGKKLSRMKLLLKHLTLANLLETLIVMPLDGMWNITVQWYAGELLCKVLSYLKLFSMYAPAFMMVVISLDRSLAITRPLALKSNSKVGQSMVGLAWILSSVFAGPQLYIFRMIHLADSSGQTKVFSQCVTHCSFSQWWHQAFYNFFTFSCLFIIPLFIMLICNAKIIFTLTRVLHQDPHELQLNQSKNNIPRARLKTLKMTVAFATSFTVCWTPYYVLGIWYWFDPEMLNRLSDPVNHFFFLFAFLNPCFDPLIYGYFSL
Chain of D(2) dopamine receptor (Homo sapiens) (P14416 whole entry, looked up): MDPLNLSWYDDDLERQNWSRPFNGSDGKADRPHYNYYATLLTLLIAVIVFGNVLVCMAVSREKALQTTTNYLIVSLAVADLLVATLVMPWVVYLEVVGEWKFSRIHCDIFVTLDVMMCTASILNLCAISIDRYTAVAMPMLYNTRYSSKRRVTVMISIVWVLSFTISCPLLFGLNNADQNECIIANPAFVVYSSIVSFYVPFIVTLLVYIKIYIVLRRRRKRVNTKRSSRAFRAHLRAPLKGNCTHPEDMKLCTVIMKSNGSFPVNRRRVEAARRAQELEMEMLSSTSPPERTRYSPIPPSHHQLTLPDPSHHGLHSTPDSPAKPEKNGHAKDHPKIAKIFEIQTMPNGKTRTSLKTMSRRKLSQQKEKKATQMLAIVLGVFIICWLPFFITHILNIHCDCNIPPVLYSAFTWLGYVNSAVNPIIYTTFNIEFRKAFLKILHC
Chain of Beta-2 adrenergic receptor (Homo sapiens) (P07550 whole entry, looked up): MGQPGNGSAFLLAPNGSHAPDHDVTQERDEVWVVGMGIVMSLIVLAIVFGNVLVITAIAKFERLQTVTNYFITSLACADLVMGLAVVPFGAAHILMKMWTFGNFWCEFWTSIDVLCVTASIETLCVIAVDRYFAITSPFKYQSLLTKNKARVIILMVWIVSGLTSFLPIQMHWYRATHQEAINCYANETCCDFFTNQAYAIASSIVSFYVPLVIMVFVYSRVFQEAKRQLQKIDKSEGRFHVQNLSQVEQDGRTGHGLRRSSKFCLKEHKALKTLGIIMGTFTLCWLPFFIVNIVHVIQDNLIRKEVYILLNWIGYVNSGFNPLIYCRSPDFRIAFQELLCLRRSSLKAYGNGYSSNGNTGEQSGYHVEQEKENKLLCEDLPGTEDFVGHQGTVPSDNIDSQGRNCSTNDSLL
Chain of Muscarinic acetylcholine receptor M1 (Homo sapiens) (P11229 whole entry, looked up): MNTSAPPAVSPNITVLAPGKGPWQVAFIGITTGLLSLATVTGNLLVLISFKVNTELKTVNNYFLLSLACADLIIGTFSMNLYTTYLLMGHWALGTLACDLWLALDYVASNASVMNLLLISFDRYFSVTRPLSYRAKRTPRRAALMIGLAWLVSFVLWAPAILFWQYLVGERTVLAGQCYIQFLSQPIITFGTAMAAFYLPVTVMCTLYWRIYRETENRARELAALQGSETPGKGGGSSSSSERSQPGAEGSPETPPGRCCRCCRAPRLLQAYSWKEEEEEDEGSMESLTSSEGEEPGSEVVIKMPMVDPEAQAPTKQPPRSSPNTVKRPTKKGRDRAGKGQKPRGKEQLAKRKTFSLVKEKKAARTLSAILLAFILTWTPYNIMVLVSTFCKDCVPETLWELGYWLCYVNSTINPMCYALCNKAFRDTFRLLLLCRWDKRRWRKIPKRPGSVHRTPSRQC
Chain of 5-hydroxytryptamine receptor 2A (Homo sapiens) (P28223 whole entry, looked up): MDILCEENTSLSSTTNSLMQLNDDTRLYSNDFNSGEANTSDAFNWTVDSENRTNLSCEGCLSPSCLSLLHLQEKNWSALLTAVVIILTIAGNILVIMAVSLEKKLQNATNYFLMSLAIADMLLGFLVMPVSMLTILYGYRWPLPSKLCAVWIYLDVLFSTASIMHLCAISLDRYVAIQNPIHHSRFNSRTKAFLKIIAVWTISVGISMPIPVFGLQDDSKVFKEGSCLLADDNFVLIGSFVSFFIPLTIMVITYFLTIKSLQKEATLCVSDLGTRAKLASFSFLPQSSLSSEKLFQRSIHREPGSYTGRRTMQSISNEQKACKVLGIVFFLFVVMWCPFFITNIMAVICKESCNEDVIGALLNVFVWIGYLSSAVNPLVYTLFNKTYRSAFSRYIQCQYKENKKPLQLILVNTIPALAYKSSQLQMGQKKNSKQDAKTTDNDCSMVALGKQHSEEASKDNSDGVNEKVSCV
Chain of KiSS-1 receptor (Homo sapiens) (Q969F8 whole entry, looked up): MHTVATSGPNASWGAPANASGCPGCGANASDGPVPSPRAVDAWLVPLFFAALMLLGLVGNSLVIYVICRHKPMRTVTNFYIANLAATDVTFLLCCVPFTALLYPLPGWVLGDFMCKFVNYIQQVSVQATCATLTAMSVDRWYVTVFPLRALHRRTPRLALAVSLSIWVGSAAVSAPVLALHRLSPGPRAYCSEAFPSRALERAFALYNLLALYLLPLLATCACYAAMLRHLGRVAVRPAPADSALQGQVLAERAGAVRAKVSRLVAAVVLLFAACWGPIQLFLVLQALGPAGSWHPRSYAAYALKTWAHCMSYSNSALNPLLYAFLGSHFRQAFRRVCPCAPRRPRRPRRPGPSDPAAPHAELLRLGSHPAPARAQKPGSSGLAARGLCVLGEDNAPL

With `C=Cc1ccncc1`, the Potency result in assay [1], in assay [2], in assay [3], in assay [4], in [5] and in [6] was “inactive” each time. Besides, the Potency entry in assay [7], in assay [8], in [9], in assay [10], in [11] and in [12] was “inactive” each time. Moreover, the Potency result in assay [13], in assay [14], in assay [15], in assay [16], in [17] and in assay [18] was “inactive” each time. Besides, the Potency entry in [19] was “inactive”.

As to `Nc1nc2ccccc2n1Cc1ccc(F)cc1`, the Potency result in assay [1], in assay [20], in assay [3], in [4], in [5] and in assay [6] was “inactive” each time. Besides, the Potency result in assay [7], in assay [9], in assay [11], in [12], in assay [13] and in [14] was “inactive” in each case. Moreover, the Potency result in assay [15], in assay [16], in assay [18] and in assay [19] was “inactive” throughout.

On to `O=C1c2ccccc2C(=O)N1CCc1noc(-c2ccc(CN3CCCCCC3)s2)n1`, for which the Potency result in assay [1], in assay [20], in assay [3], in [4], in [5] and in assay [6] was “inactive” in each case. Besides, the Potency result in [7], in assay [8], in assay [10], in assay [11], in assay [13] and in assay [16] was “inactive” each time. For the same compound, the Potency result in assay [18] is “inactive”. In addition, in [12], the Potency is 273 nM (active).

In the case of `C=Cc1c(C)c2cc3[nH]c(cc4nc(cc5nc(cc1[nH]2)C(C)=C5CCC(=O)O)C(CCC(=O)O)=C4C)c(C)c3C=C`, the Potency result in [1], in assay [20], in assay [3], in [5], in assay [7] and in assay [8] was “inactive” throughout. For the same compound, the Potency entry in assay [9], in assay [10], in assay [11], in [12], in [13] and in assay [14] was “inactive” throughout. For the same compound, the Potency result in assay [16] was “inactive”.

As for `Cc1ccc(C(C)(C)C)c(O)c1`, the Potency result in [1], in [20], in assay [3], in assay [4], in assay [5] and in assay [6] was “inactive” in each case. Moreover, the Potency entry in assay [7], in assay [9], in assay [13], in assay [16], in [18] and in [19] was “inactive” in each case.

For the compound `CCCCCCCC/C=C\CCCCCCCC(=O)OC(CO)CO`, the Potency result in assay [1], in assay [20], in assay [6], in assay [7], in assay [8] and in assay [10] was “inactive” in each case. For the same compound, the Potency entry in [11], in assay [13], in assay [14], in assay [15], in [16] and in assay [17] was “inactive” in each case. Further, the Potency result in assay [18] was “inactive”.

Consider `c1ccc(-c2nc3ccccc3[nH]2)cc1`, for which the Potency entry in [1], in [20], in assay [3], in assay [4], in assay [5] and in [6] was “inactive” each time. The Potency entry in [9], in [10], in [11], in assay [12], in [13] and in assay [14] was “inactive” each time. The Potency result in [15], in assay [16], in [18] and in assay [19] was “inactive” in each case.

With `Oc1ccc2ccccc2c1`, the Potency result in assay [1], in assay [20], in [3], in assay [4], in assay [6] and in assay [7] was “inactive” in each case. In addition, the Potency entry in assay [9], in assay [11], in assay [12], in assay [13], in assay [15] and in assay [18] was “inactive” each time. For the same compound, in assay [19], the Potency result was “inactive”.

As for `COC(C(=O)O)c1ccccc1` (centres undefined), the Potency entry in assay [1], in assay [20], in assay [4], in [7], in [9] and in assay [11] was “inactive” throughout. In addition, the Potency result in assay [12], in [13], in assay [14], in assay [16], in assay [17] and in [18] was “inactive” each time. In assay [19], the Potency result is “inactive”.

Source of the values: PubChem BioAssay (Tox21).
